TDP1 cell noCPT = qHTS for Inhibitors of human tyrosyl-DNA phosphodiesterase 1 (TDP1): qHTS in cells in absence of CPT | DT40 Tdp1-/- hTDP1 cells, no CPT, ATP luminescence, 48 h | Potency, µM (series often up to 46.2 µM), without a hit: at the highest dose activity change, negative = growth inhibition, usual class: inhibitors | 420,000 compounds, 15% hits; note: potency is the fitted concentration of half-maximal effect; nearly all actives have a fitted effect of over 55% in size
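Growth of hTDP1-complemented DT40 Tdp1-knockout cells is measured by ATP luminescence after at least 48 hr compound exposure at 37 °C, with DMSO substituting for the 20 nM CPT used in the parallel screen.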
IL1B secr inh = inflammasome signaling inhibition, IL-1 beta readout | THP-1 LPS/ATP IL-1B secretion, AlphaLISA, 16 h; stronger effect = lower value | activity change, % at 57.5 µM | 360,000 compounds, 4.7% hits | AID 743279; in the data active = activity change below about -50%; inconclusive = mostly about -30% to -49%
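THP-1 cells pretreated 1 hr with compounds (up to 57.5 uM final), then stimulated with LPS (250 ng/mL final) plus ATP (1.25 mM final); secreted IL-1B measured by AlphaLISA after 16 hr, decreased signal indicating inhibition.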
RORgamma inh = inhibitors of mouse ROR gamma transcriptional activity. Potency, µM (titrated, usually from 53.6 µM), inactives show at the highest dose activity change, negative = inhibition, most hits filed as inhibitors. P51450. 310,000 compounds, 5.4% hits. Drosophila S2 Gal4-RORgamma UAS-luciferase reporter, 20 h; note: potency is the fitted concentration of half-maximal effect; nearly all actives have a fitted effect of over 60% in size
Target sequence (P51450 whole entry, looked up, the tested form may be a part): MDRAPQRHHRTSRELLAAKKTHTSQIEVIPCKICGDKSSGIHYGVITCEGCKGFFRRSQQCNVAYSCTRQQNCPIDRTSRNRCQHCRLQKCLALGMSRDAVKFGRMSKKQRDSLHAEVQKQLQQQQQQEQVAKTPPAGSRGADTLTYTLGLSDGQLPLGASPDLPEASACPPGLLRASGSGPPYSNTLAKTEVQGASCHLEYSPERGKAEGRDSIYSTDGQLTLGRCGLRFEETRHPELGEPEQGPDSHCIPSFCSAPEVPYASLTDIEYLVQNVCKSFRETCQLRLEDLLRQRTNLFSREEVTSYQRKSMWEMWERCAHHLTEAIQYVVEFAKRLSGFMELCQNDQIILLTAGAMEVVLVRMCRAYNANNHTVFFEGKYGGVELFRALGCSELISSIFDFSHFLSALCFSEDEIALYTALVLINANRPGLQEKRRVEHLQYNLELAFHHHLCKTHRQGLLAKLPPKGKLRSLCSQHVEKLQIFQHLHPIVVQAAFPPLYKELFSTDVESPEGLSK
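Stable Schneider cell line, Gal4 DNA-binding domain fused to ROR gamma, UAS-luciferase. Cmpd 1 hr RT → CuSO4 700 uM final → 20 hr RT → luciferase reagent 10 min → luminescence.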
LDHA block = LDHA (human) enzyme inhibition. 480,000 compounds, 0.15% hits. purified LDHA, NADH/diaphorase-resazurin fluorescence; stronger effect = lower value. activity change, % (values are at about 110 or 230 µM). P00338; in the data active = activity change below about -30%; inconclusive = mostly about -25% to -30%;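 note: plate controls were DMSO wells for no effect and wells without enzyme for full effect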
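LDH5 2 nM; NADH 0.06 mM, pyruvate 0.2 mM; 200 mM Tris pH 7.4, EDTA, Tween-20; 5 min RT. Detection: diaphorase 0.133 mg/mL + resazurin 37 µM, fluorescence ex540/em590 at 0 and 20 min; normalized to enzyme-free and DMSO wells.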
VP16 counter = Gal4-VP16 reporter inhibition counter-screen; Potency, µM (titrated, usually from 53.6 µM), for inactives: top-dose activity, negative = inhibition, actives largely listed as inhibitors; Drosophila S2 Gal4-VP16 UAS-luciferase, luminescence, 20 h; 310,000 compounds, 3.5% hits;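 note: Gal4-VP16 expression switched on by copper sulfate through the metallothionein promoter; potency is the fitted concentration of half-maximal effect; nearly all actives have a fitted effect of over 50% in size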
DT40 TDP1 CPT = growth inhibition of DT40 Tdp1-/-;hTDP1 cells with camptothecin (screen for TDP1 inhibitors). chicken DT40 Tdp1-/-;hTDP1 cells + 20 nM CPT, ATP luminescence, 48 h. Potency, µM (highest dose often 46.2 µM), without a hit: at the top dose activity change, negative = growth inhibition, most hits filed as inhibitors. 420,000 compounds, 12% hits. AID 686979; note: potency is the fitted concentration of half-maximal effect; nearly all actives have a fitted effect of over 55% in size
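Chicken DT40 Tdp1-/- cells stably complemented with human TDP1 were seeded at 400 cells/well in medium containing 20 nM camptothecin, exposed to pin-transferred compounds, and grown at 37 °C for at least 48 hr. Viability was read as ATP luminescence.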
* hit, by the source's call. Rows were chosen to be rich in hits. Some 18% of all compounds tested hit in one or more screens of this group. Unless noted, calls come from the whole dose curve; as a rule, active = well fitted curve in the direction sought with a large enough effect; inconclusive = small, poorly fitted or top-dose-only effect, or another doubt; inactive = no such curve, though single readings can be large; an effect the other way counts as inactive or inconclusive. Unless noted, % is set by controls: 0 for no effect and ±100 for the full control effect.

For COc1ccc(NC(=O)c2cc(S(=O)(=O)N3CCc4ccccc43)cn2C)cc1Cl the results were LDHA block 0.
For c1ccc2[nH]c(-c3ccc4c(c3)OCO4)nc2c1 the results were TDP1 cell noCPT 18µM*, LDHA block -3 and DT40 TDP1 CPT inconclusive.
For Cc1ccc(Nc2nc(-c3cccnc3)nc3ccccc23)cc1C the results were LDHA block -5.
For CS(=O)(=O)N(CC(=O)NCCSCc1cccc(Cl)c1)c1ccc(F)cc1 the results were TDP1 cell noCPT -17%, IL1B secr inh -29, RORgamma inh 13%, LDHA block 2, VP16 counter 2% and DT40 TDP1 CPT -17%.
For O=C(Nc1ccc(Br)cc1F)c1cc(S(=O)(=O)NC2CCCC2)ccc1F the results were TDP1 cell noCPT 16µM*, LDHA block -11 and DT40 TDP1 CPT 21µM*.
Cc1cccc(C)c1NC(=O)Cn1c(=O)n(Cc2ccccc2)c(=O)c2c(C)c(C(=O)N(C)C)sc21 was read as TDP1 cell noCPT inconclusive, LDHA block -4 and DT40 TDP1 CPT 16µM*.
For COc1ccccc1CNc1nc(-c2cc(C)n(C3CC3)c2C)cs1 the results were LDHA block -4.
`Cc1nn(CC(=O)NCCCN2CCN(C)CC2)c(=O)c2cc(-c3ccccc3)nn12` gave TDP1 cell noCPT 16%, IL1B secr inh -11, RORgamma inh -3%, LDHA block 0, VP16 counter 6% and DT40 TDP1 CPT 5%.
COc1ccc(NC(=O)C23CC4CC(C2)CC(c2ccc(C)cc2)(C4)C3)cc1 was read as TDP1 cell noCPT 23µM*, IL1B secr inh -7, RORgamma inh 27%, LDHA block 3, VP16 counter inconclusive and DT40 TDP1 CPT 29µM*.
Screening COC(=O)CC1CCNCC1 returned LDHA block -4.
`CC(=O)NNC(N)=S` gave LDHA block 1.
CCCc1cc(C(=O)OC)c2ccccc2n1 was read as TDP1 cell noCPT inconclusive, IL1B secr inh 44, RORgamma inh -6%, LDHA block -1, VP16 counter -12% and DT40 TDP1 CPT -23%.
O=C(Nc1ccccc1)Nc1n[nH]c2nnc(-c3ccccc3)c(-c3ccccc3)c12 was read as TDP1 cell noCPT 16µM*, IL1B secr inh -11, RORgamma inh 17%, LDHA block -10, VP16 counter -2% and DT40 TDP1 CPT inconclusive.
Cc1cc(NCCOCCO)n2ncc(-c3ccc(Cl)cc3)c2n1 was read as TDP1 cell noCPT -25%, IL1B secr inh -4, RORgamma inh -4%, LDHA block -1, VP16 counter -7% and DT40 TDP1 CPT 2%.
CCCCOc1ccc(C2=NC(c3ccncc3)=Nc3ccc(OCC)cc3N2)cc1 was read as TDP1 cell noCPT inconclusive, LDHA block 12 and DT40 TDP1 CPT 16µM*.
CC(C)CC(N)c1csc(NC(=O)Nc2ccccc2C(C)C)n1 (stereo not given) was read as TDP1 cell noCPT 15µM*, IL1B secr inh inconclusive, LDHA block -13 and DT40 TDP1 CPT inconclusive.
For Cc1ccc(C)c(NC(=O)CCCN2C(=O)COc3ccc(C)cc32)c1 the results were TDP1 cell noCPT inconclusive, LDHA block 7 and DT40 TDP1 CPT inconclusive.
For CCOc1ccc(C(N)=S)cc1 the results were LDHA block 6.
Cc1ccc(O)c(NC(=S)NC(=O)/C=C/c2ccco2)c1 was read as TDP1 cell noCPT 6.5µM*, IL1B secr inh -7, RORgamma inh 7.9µM*, LDHA block -2, VP16 counter inconclusive and DT40 TDP1 CPT 7.3µM*.
`CC(C(c1ccc2c(c1)OCO2)c1c(N)n(C)c(=O)n(C)c1=O)[N+](=O)[O-]` (stereo not given) gave TDP1 cell noCPT 16µM*, IL1B secr inh -12, LDHA block 1 and DT40 TDP1 CPT inconclusive.
Screening COc1cccc(CNS(=O)(=O)c2ccc3[nH]c4c(c3c2)CCCCC4)c1 returned LDHA block 4.
For CCOc1ccc(NC(=O)C(CC)Oc2ccc(F)cc2)c2cccnc12 (stereo not given) the results were LDHA block 56.
CC(=O)N1CCC2(CC1)C/C(=N\NC(=S)Nc1ccc(C)cc1)c1cc(O)ccc1O2 was read as TDP1 cell noCPT inconclusive, IL1B secr inh -29, RORgamma inh 10µM*, LDHA block 1, VP16 counter inconclusive and DT40 TDP1 CPT 15µM*.
S=c1[nH]nc(-c2ccc(Cl)cc2)n1/N=C/c1ccco1 was read as TDP1 cell noCPT inconclusive, IL1B secr inh -8, RORgamma inh 3.2µM*, LDHA block -9, VP16 counter inconclusive and DT40 TDP1 CPT -18%.
`COc1cc(C(=O)Nc2sc3c(c2C#N)CCCC3)c(Br)c(OC)c1OC` gave TDP1 cell noCPT 3.3µM*, LDHA block -7 and DT40 TDP1 CPT inconclusive.
Screening COCCNC(=S)N/N=C/c1c(OC)cc(OC)cc1OC returned LDHA block 3.
`Cc1cc(C(=O)CSc2nnnn2C)c(C)n1-c1cccc(F)c1` gave TDP1 cell noCPT 9.2µM*, IL1B secr inh -12, RORgamma inh 41%, LDHA block -2, VP16 counter -2% and DT40 TDP1 CPT inconclusive.
CC1(C)COC(/C=C/c2ccc([N+](=O)[O-])cc2)=N1 was read as TDP1 cell noCPT 16µM*, IL1B secr inh -102*, RORgamma inh -32%, LDHA block -3, VP16 counter inconclusive and DT40 TDP1 CPT inconclusive.

Compound activity from PubChem BioAssay.
